# Sa RN4220 lethal: growth inhibition of S. aureus RN4220, primary screen, OD600; 16 h; inhibition, % (no concentration beside the values); 330,000 tested, 0.33% active; in the data active means inhibition above about 85%;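 further: plate controls were untreated cells for no effect and reference antibiotic for full effect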
# PfHsp40 rescue: rescue of yeast from PfHsp40 toxicity, primary screen, S. cerevisiae, ATP luminescence; S. cerevisiae expressing PfHsp40, growth rescue; growth rescue, % at 12.5 µM; 340,000 tested, 0.68% active; in the data active means growth rescue above about 28%, passing the limit was not always enough;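 further: yeast W303a lacking pdr1 and pdr3 grown in galactose medium; growth measured after three days at 30 °C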
# CCHF vOTU inh: CCHFV vOTU protease inhibitors, primary screen, biochemical, Pep-AMC substrate, fluorescence; inhibition, % at 11.5 µM; 370,000 tested, 0.55% active; AID 651958, 2012; in the data active means inhibition above about 30%; further: 0% = vehicle wells with enzyme and 100% = no enzyme wells
# BJeLR viability: MLPCN primary cell-based screen for lethality selective to Ras in HRASV12 cells | inhibition, % (concentration not given with the values) | 300,000 tested, 0.17% active | BJeLR (HRASV12) viability, CellTiter-Glo ATP luminescence, 48 h; in the data active means inhibition above about 50%
# ugtP null kill: growth inhibition of ugtP-null S. aureus, primary screen, RN4220 ugtP deletion, OD600; AID 1259309, 2017; 16 h; growth inhibition, % (concentration not given with the values); 330,000 tested, 0.54% active; in the data active means growth inhibition above about 68%;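 further: plate controls were untreated wells for no effect and antibiotic for full effect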
# An asterisk follows results filed as active; nt = no result given. Hits are enriched below; roughly 1.6% of the tested compounds scored in any of these assays.
SMILES,Sa RN4220 lethal,PfHsp40 rescue,CCHF vOTU inh,BJeLR viability,ugtP null kill
O=C(N/N=C/c1ccc([N+](=O)[O-])s1)c1ccccc1,nt,150*,-3,-6,nt
CC(CCc1oc2ccc(Cl)cc2c1-c1ccc(C)o1)=NO,-3,nt,nt,nt,87*
Cc1ccc(C(=O)Nc2ncc([N+](=O)[O-])s2)cc1,93*,6,3,13,92*
COc1ccc(-c2sc3ccc(OC)cc3c2-c2ccc(OC)nc2)cc1,-9,0,5,nt,6
Cc1ccc(-n2ncc3c2CC(C)(C)CC3NC(=O)c2c(C)noc2C)cc1 (stereo not drawn),5,91*,1,3,13
Clc1ccc(CSc2ccc(-c3ccccn3)nn2)cc1,7,-1,-4,2,3
CC(NC(=O)c1ccc(F)cc1)c1ccc2c(c1)CCCC2 (stereo not drawn),-10,0,9,-7,-16
O=[N+]([O-])c1cccc(N=Nc2ccc(O)cc2O)c1,56,-1,9,nt,45
COc1cc(C=NNC(=O)CC2(C)OCCO2)cc(Br)c1O,1,nt,nt,nt,5
CC1CC2C3CC(F)C4=CC(=O)C(Cl)=C[C@]4(C)[C@@]3(F)C(O)C[C@]2(C)[C@@]1(O)C(=O)CO (stereo partly drawn),5,nt,nt,nt,-7
Cc1ccc(C=NNC(=O)c2c[nH]c3ccccc23)o1,2,nt,nt,nt,-12
CC(=NNC(=O)COc1cccc(C)c1)c1ccc2ccccc2c1O,-3,nt,nt,nt,-8
O=C(Nc1nnc(C(F)(F)F)s1)c1ccc(Br)s1,84,-2,16,18,81*
NCC1OC(C23CC4CC(CC(C4)C2)C3)Cc2c1ccc(O)c2O (stereo not drawn),4,nt,nt,nt,-17
O=C(NN=C(c1ccccc1)c1ccccn1)c1cccc([N+](=O)[O-])c1,-4,nt,nt,nt,-1
CCN1CCN(CC(=O)Nc2cc(S(=O)(=O)N3CCCCC3)ccc2Cl)CC1,1,56*,-4,nt,-2
COc1ccc(C=NNC(=S)NCCc2ccccc2)cc1,11,nt,nt,nt,8
O=C(CCCCCN1C(=O)c2cccc3cccc(c23)C1=O)NCc1cccnc1,1,nt,-11,80*,5
CCOC(=O)C=c1sc(=Cc2ccccc2OC)c(=O)n1CC(=O)N1CCOCC1,-5,nt,nt,nt,6
S=C(NCCSCc1c(Cl)cccc1Cl)Nc1ccccc1,22,285*,3,nt,0
O=C(COc1ccccc1)Nc1ccncc1,7,44*,6,4,9
CCOc1ccc(CCNC(=O)c2ccc(CS(=O)Cc3cccc(Cl)c3)o2)cc1 (stereo not drawn),-6,1,10,7,96*
C=C(C=O)C[C@@H]1C[C@H](O)C2OC3C[C@]4(C)OC5/C=C\CC6OC7C(CC=CCC6OC5CCCC4OC3CC2O1)OC1CC2OC3CC(=O)OC3C[C@@H](C)C[C@@]2(C)OC1C[C@@H]7C (stereo partly drawn),nt,nt,nt,95*,nt
O[C@@H](c1cc(C(F)(F)F)nc2c(C(F)(F)F)cccc12)[C@H]1CCCCN1,nt,2,1,8,nt
CCC1=C(OC(=O)N(CC)CC)N2C(=O)OC(=NCc3ccccc3)[C@]2(C)C2C1=CCC1C(=O)N(CC(=O)OC)C(=O)C12 (stereo partly drawn),4,nt,nt,nt,-2
SMILES,Sa RN4220 lethal,PfHsp40 rescue,CCHF vOTU inh,BJeLR viability,ugtP null kill
COc1cc(OC)c(-c2c3cc(O)c(=O)cc-3oc3cc(O)c(O)cc23)cc1OC,5,228*,10,nt,-26
Nc1nnc(-c2ccc([N+](=O)[O-])o2)s1,98*,0,16,nt,92*
COC(=O)C1=C(c2ccc(C(C)=O)cc2)CC2CCC1N2C(=O)N1CCCC1 (stereo not drawn),2,nt,nt,nt,-5
C(=Nn1cnnc1)c1ccc(OCc2ccccc2)cc1,8,nt,nt,nt,6
CCOC(=O)c1sc(-c2ccc(Cl)cc2Cl)nc1O,65,60*,-6,7,32
COc1ccc(C(c2c(C)[nH]n(-c3ccccc3)c2=O)c2c(C)[nH]n(-c3ccccc3)c2=O)cc1OC,4,-1,84*,-3,3
CCCCCC/C(=N/O)c1ccccn1,nt,162*,10,3,nt
CN(C)CCCOC(=O)C1c2ccccc2Oc2ccccc21,1,44*,6,-2,1
COc1ccc(CCCC(=O)NN=Cc2cccs2)cc1,2,nt,nt,nt,12
O=C1c2ccccc2C(=O)c2c(O)c(O)cc(O)c21,43,179*,12,nt,83
CC1CCc2c(C(=O)Nc3ccccn3)csc2C1 (stereo not drawn),3,265*,6,1,-21
CC(=O)N1CCN(c2ccc(OC[C@H]3CO[C@](Cn4ccnc4)(c4ccc(Cl)cc4Cl)O3)cc2)CC1,nt,102*,-3,15,nt
O=C(NN=Cc1ccccc1)c1sccc1-n1cccc1,3,nt,nt,nt,-5
Cc1cccc(NC(=O)c2nc[nH]c2C(=O)NC(C)C(=O)OC(C)(C)C)c1 (stereo not drawn),1,nt,nt,nt,-1
O=C1C(=O)c2cccc3cccc1c23,2,2,15,4,5
CC(=NNC(=O)Cc1ccc(Cl)c(Cl)c1)c1cccnc1,0,nt,nt,nt,-4
CCOC(=O)C(C)/C(C)=N/NC(=O)c1cc2ccccc2cc1O (stereo not drawn),nt,156*,9,5,nt
CC(=NNc1cccc2cccnc12)c1ccc(N)cc1,5,nt,nt,nt,3
O=C(COc1ccc(Cl)cc1Cl)NN=Cc1ccc(OC2OC(CO)C(O)C(O)C2O)cc1 (stereo not drawn),-4,nt,nt,nt,-3
COC(=O)Nc1ccc(S(=O)(=O)NNC(=O)c2c(O)c3ccccc3[nH]c2=O)cc1,2,52*,-9,-10,10
O=C(NN=Cc1c[nH]c2ccccc12)c1ccc([N+](=O)[O-])cc1Cl,2,nt,nt,nt,8
CN1CCN(c2c(F)cc3c(=O)c(C(=O)O)cn4c3c2OCN4C)CC1,99*,0,-42,-7,99*
O=C(CN1C(=O)/C(=C/c2ccccc2)SC1=S)NC1CCS(=O)(=O)C1 (stereo not drawn),3,2,4,-14,-3
FC(F)(F)c1ccccc1C=NN1CCN(Cc2ccccc2)CC1,-3,nt,nt,nt,93*
CCCCOC(=O)C[N+](C)(C)CCOC1CC2CCC1(C)C2(C)C (stereo not drawn),-6,-1,-3,7,89*
Cc1ccc(O)c(NC(=O)C2CC(c3c(F)cccc3Cl)=NO2)c1 (stereo not drawn),6,36*,2,-18,-8
COc1c(C=NNC(=O)c2ccncc2)c(CCN(C)C(C)=O)cc2c1OCO2,1,nt,nt,nt,6

# Compound activity as filed in PubChem BioAssay.
